# Measured values as given in the supplement of paper PMC12494721.
# Structures can show the parent of a compound that is named as a salt. Values without a mark were called inactive.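 How the source made its calls: for the amine columns active = adjusted P below 0.05 in both replicates with a change the same way and a mean fold change under 0.8 or over 1.25; inactive = the rest.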
# Test system: Klebsiella aerogenes DSM 30053
# Assay: fold change of Putrescine concentration vs plate DMSO controls (fold change (ratio)); higher = more amine produced, active = hit call of the paper (significant change in both replicates, either direction)
# Conditions: incubation time: 27 h, anaerobic, 37 °C
# Summary of the method: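 Amines were quantified by LC–triple-quadrupole MS in dynamic MRM mode against external calibration curves, with drift correction within each batch. The samples were whole anaerobic mGAM cultures of four gut bacterial strains, grown for 27 h at 37 °C in 80 µL wells and extracted with cold acetonitrile/methanol with 0.1% formic acid, then centrifuged. Values are reported as fold change over DMSO controls on the same plate. The mean of 2 biological replicates is given.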
row,SMILES,fold change of Putrescine concentration
1,CC(=O)[C@H]1CC[C@H]2[C@@H]3CC=C4C[C@@H](O)CC[C@]4(C)[C@H]3CC[C@]12C [Pregnenolone] (20 µM),1.02
2,CC(C(=O)O)c1ccc(N2Cc3ccccc3C2=O)cc1 (stereo not given) [Indoprofen] (20 µM),0.993
3,Cc1cc(O)c(C(=O)N[C@@H](C(=O)N[C@@H]2C(=O)N3C(C(=O)O)=C(CSc4nnnn4C)CS[C@H]23)c2ccc(O)cc2)cn1 [Cefpiramide] (20 µM),0.981
4,CC(C)=CCC1C(=O)N(c2ccccc2)N(c2ccccc2)C1=O [Feprazone] (20 µM),1.02
5,COC(=O)C1=C(C)NC(C)=C(C(=O)OCCN(C)Cc2ccccc2)C1c1cccc([N+](=O)[O-])c1 (stereo not given) [Nicardipine hydrochloride] (20 µM),0.999
6,COCCOC(=O)C1=C(C)NC(C)=C(C(=O)OC(C)C)C1c1cccc([N+](=O)[O-])c1 (stereo not given) [Nimodipine] (20 µM),0.99
7,NS(=O)(=O)c1cc2c(cc1Cl)N=CNS2(=O)=O [Chlorothiazide] (20 µM),1.03
8,CC(Oc1ccccc1)C(=O)N[C@@H]1C(=O)N2[C@@H]1SC(C)(C)[C@@H]2C(=O)O (stereo not given in full) [Phenethicillin potassium salt] (20 µM),0.954
9,Cc1ccc(N(CC2=NCCN2)c2cccc(O)c2)cc1 [Phentolamine hydrochloride] (20 µM),0.981
10,CC1(C)O[C@@H]2C[C@H]3[C@@H]4C[C@H](F)C5=CC(=O)CC[C@]5(C)[C@H]4[C@@H](O)C[C@]3(C)[C@]2(C(=O)CO)O1 [Flurandrenolide] (20 µM),0.966
11,NS(=O)(=O)c1cc2c(cc1C(F)(F)F)NCNS2(=O)=O [Hydroflumethiazide] (20 µM),1.01
12,Nc1nc(/C(=C/CC(=O)O)C(=O)N[C@@H]2C(=O)N3C(C(=O)O)=CCS[C@H]23)cs1 [Ceftibuten] (20 µM),1.04
13,O=C(O)Cc1ccc(-c2ccccc2)cc1 [Felbinac] (20 µM),0.976
14,Nc1nnc(-c2cccc(Cl)c2Cl)c(N)n1 [Lamotrigine] (20 µM),1.02
15,Nc1nc(=O)c2nc(CNc3ccc(C(=O)N[C@@H](CCC(=O)O)C(=O)O)cc3)cnc2[nH]1 [Folic acid] (20 µM),0.997
16,Nc1ccc(S(=O)(=O)NC(=O)c2ccccc2)cc1 [Sulfabenzamide] (20 µM),0.991
17,CCC(=O)O[C@]1(C(=O)SCF)[C@H](C)C[C@H]2[C@@H]3C[C@H](F)C4=CC(=O)C=C[C@]4(C)[C@@]3(F)[C@@H](O)C[C@@]21C [Fluticasone propionate] (20 µM),1.01
18,CCOC(=O)[C@H](CCc1ccccc1)N[C@@H](C)C(=O)N1[C@H](C(=O)O)C[C@@H]2CCC[C@@H]21 [Ramipril] (20 µM),1.05
19,CO/N=C(\C(=O)N[C@@H]1C(=O)N2C(C(=O)OCOC(=O)C(C)(C)C)=C(/C=C\c3scnc3C)CS[C@H]12)c1csc(N)n1 [Cefditoren Pivoxil] (20 µM),1.12
20,NC[C@H]1O[C@H](O[C@H]2[C@H](O[C@@H]3O[C@H](CO)[C@@H](O)[C@H]3O)[C@@H](O)[C@H](N)C[C@@H]2N)[C@H](N)[C@@H](O)[C@@H]1O [Ribostamycin sulfate salt] (20 µM),0.994

row,SMILES,fold change of Putrescine concentration
1,Brc1c(NC2=NCCN2)ccc2nccnc12 [Brimonidine L-tartrate] (20 µM),0.971
2,O=c1[nH]cnc2c1ncn2[C@H]1CC[C@@H](CO)O1 [Didanosine] (20 µM),1.08
3,NS(=O)(=O)Cc1noc2ccccc12 [Zonisamide] (20 µM),1.01
4,CN(C)CCC(c1ccc(Cl)cc1)c1ccccn1 (stereo not given) [Chlorpheniramine maleate] (20 µM),0.989
5,OCC(O)CN1CCN(c2ccccc2)CC1 (stereo not given) [Dropropizine] (20 µM),1
6,CC(=O)[C@H]1CC[C@H]2[C@@H]3CCC4=CC(=O)CC[C@]4(C)[C@H]3CC[C@]12C [Progesterone] (20 µM),0.961
7,CC(C)(C)NC(=O)[C@@H]1CN(Cc2cccnc2)CCN1C[C@@H](O)C[C@@H](Cc1ccccc1)C(=O)N[C@H]1c2ccccc2C[C@H]1O [Indinavir sulfate] (20 µM),1.03
8,c1ccc2c(c1)CCCC2C1=NCCN1 (stereo not given) [Tetrahydrozoline hydrochloride] (20 µM),0.992
9,O=[N+]([O-])c1ccc(O)c2ncccc12 [Nitroxoline] (20 µM),0.894
10,COCC(=O)O[C@]1(CCN(C)CCCc2nc3ccccc3[nH]2)CCc2cc(F)ccc2[C@@H]1C(C)C [Mibefradil hydrochloride] (20 µM),1.01
11,Nc1nc(Cl)nc2c1ncn2[C@H]1C[C@H](O)[C@@H](CO)O1 [Cladribine] (20 µM),0.984
12,CN(CCOc1ccc(CC2SC(=O)NC2=O)cc1)c1ccccn1 (stereo not given) [Rosiglitazone hydrochloride] (20 µM),0.993
13,C[C@@H](O)[C@H]1C(=O)N2C(C(=O)O)=C(S[C@@H]3CN[C@H](C(=O)N(C)C)C3)[C@H](C)[C@H]12 [Meropenem] (20 µM),0.605 (active)
14,CNCCC=C1c2ccccc2C=Cc2ccccc21 [Norcyclobenzaprine] (20 µM),0.993
15,CCCCS(=O)(=O)N[C@@H](Cc1ccc(OCCCCC2CCNCC2)cc1)C(=O)O [Tirofiban hydrochloride] (20 µM),1
16,OC[C@H]1O[C@@H](n2cnc3cncnc32)[C@H](O)[C@@H]1O [Nebularine] (20 µM),1.01
17,CC1(C)S[C@@H]2[C@H](NC(=O)[C@H](N)c3ccccc3)C(=O)N2[C@H]1C(=O)O [Ampicillin trihydrate] (20 µM),1.03
18,Oc1ncnc2[nH]ncc12 [Allopurinol] (20 µM),1
19,CC(C)(C)c1ccc(C(=O)CCCN2CCC(OC(c3ccccc3)c3ccccc3)CC2)cc1 [Ebastine] (20 µM),1
20,CCOC(N)=O [Urethane] (20 µM),1.05
